The list shows a part of the results. The true hit rate is not given.
Target: furin, P09958
Assay: furin cleavage Z-score vs untreated control; higher = more cleavage, active = 3.5 or more, inactive = 1 or less, 8 variable residues between constant flanks
Protocol: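 Multiplexed peptide-cDNA fusion cleavage assay. 8-mer variable peptides flanked by constant Cys-Ala (N-term) and Ala-Gly-Asn-Ala-Ser-Ala-Ser-Ala (C-term) and conjugated to a cDNA oligonucleotide were bead-immobilised via the N-terminus. They were treated with purified furin at a 1:10 enzyme:substrate ratio in 50 mM HEPES pH 7.5, 1 mM CaCl2, 100 mM NaCl for 7.5, 15 or 30 min. Released cDNA was counted by next-generation sequencing, and log counts versus no-furin controls were lowess-adjusted and converted to robust Z-scores.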

Chain of furin, P09958 (P09958 whole entry): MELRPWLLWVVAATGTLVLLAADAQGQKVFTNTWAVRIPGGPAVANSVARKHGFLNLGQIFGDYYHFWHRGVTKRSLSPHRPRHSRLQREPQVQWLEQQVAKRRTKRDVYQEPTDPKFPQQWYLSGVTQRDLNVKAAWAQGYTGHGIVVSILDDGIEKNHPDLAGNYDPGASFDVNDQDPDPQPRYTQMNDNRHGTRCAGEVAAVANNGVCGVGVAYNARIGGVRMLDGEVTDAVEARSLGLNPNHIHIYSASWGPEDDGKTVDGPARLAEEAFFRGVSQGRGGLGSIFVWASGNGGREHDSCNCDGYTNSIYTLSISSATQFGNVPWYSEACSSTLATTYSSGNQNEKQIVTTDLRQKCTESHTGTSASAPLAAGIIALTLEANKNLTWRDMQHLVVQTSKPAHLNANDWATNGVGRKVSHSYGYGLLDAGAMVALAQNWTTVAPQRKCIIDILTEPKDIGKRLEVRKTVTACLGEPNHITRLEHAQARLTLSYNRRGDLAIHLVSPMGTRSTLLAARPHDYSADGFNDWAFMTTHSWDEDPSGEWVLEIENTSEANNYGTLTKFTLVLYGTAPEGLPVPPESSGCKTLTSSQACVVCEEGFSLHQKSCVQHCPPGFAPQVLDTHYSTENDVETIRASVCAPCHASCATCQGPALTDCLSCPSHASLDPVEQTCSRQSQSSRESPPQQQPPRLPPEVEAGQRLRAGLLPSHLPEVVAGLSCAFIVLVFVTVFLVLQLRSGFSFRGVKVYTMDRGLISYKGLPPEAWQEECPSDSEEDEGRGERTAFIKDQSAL

B1: FS-2594 (peptide)
chain: CARRKRRAPLAGNASASA
- furin cleavage Z-score (7.5 min): 4.11 (active)
- furin cleavage Z-score (15 min): 6.31 (active)
- furin cleavage Z-score (30 min): 6.38 (active)

B2: FS-3060 (peptide)
chain: CARRQRRVPGAGNASASA
- furin cleavage Z-score (7.5 min): 0.752 (inactive)
- furin cleavage Z-score (15 min): 1.27
- furin cleavage Z-score (30 min): 2.47

B3: FS-1808 (peptide)
chain: CARYARWAGAAGNASASA
- furin cleavage Z-score (7.5 min): 3.25
- furin cleavage Z-score (15 min): 3.55 (active)
- furin cleavage Z-score (30 min): 4.67 (active)

B4: FS-3262 (peptide)
chain: CARRKRHISVAGNASASA
- furin cleavage Z-score (7.5 min): 5.85 (active)
- furin cleavage Z-score (15 min): 5.59 (active)
- furin cleavage Z-score (30 min): 7.18 (active)

B5: FS-2847 (peptide)
chain: CARYARKIEPAGNASASA
- furin cleavage Z-score (7.5 min): 0.34 (inactive)
- furin cleavage Z-score (15 min): 1.98
- furin cleavage Z-score (30 min): 2.59

B6: HC1292 (peptide)
chain: CAEDEREISVAGNASASA
- furin cleavage Z-score (7.5 min): 0.521 (inactive)
- furin cleavage Z-score (15 min): -0.358 (inactive)
- furin cleavage Z-score (30 min): 1.28

B7: FS-1809 (peptide)
chain: CARYHRDAGAAGNASASA
- furin cleavage Z-score (7.5 min): 1.33
- furin cleavage Z-score (15 min): 1.22
- furin cleavage Z-score (30 min): 0.229 (inactive)

B8: HC39 (peptide)
chain: CAMEECQQHLAGNASASA
- furin cleavage Z-score (7.5 min): 1.54
- furin cleavage Z-score (15 min): 0.787 (inactive)
- furin cleavage Z-score (30 min): 2.55

B9: HC561 (peptide)
chain: CALALPQRAYAGNASASA
- furin cleavage Z-score (7.5 min): 0.0304 (inactive)
- furin cleavage Z-score (15 min): 1.97
- furin cleavage Z-score (30 min): 1.07

B10: HC2162 (peptide)
chain: CAQVVTSTWVAGNASASA
- furin cleavage Z-score (7.5 min): 0.38 (inactive)
- furin cleavage Z-score (15 min): 0.0342 (inactive)
- furin cleavage Z-score (30 min): 0.112 (inactive)

B11: HC2168 (peptide)
chain: CAEWVTSTWVAGNASASA
- furin cleavage Z-score (7.5 min): 0.00297 (inactive)
- furin cleavage Z-score (15 min): 0.984 (inactive)
- furin cleavage Z-score (30 min): 0.871 (inactive)

B12: HC2044 (peptide)
chain: CAVVCCSISYAGNASASA
- furin cleavage Z-score (7.5 min): 0.197 (inactive)
- furin cleavage Z-score (15 min): -0.41 (inactive)
- furin cleavage Z-score (30 min): -0.348 (inactive)

B13: FS-2964 (peptide)
chain: CARKKREKKKAGNASASA
- furin cleavage Z-score (7.5 min): -0.433 (inactive)
- furin cleavage Z-score (15 min): -0.316 (inactive)
- furin cleavage Z-score (30 min): 0.927 (inactive)

B14: FS-2562 (peptide)
chain: CARKKRATHSAGNASASA
- furin cleavage Z-score (7.5 min): 11.5 (active)
- furin cleavage Z-score (15 min): 12.2 (active)
- furin cleavage Z-score (30 min): 9.97 (active)

B15: FS-2961 (peptide)
chain: CARKKRADKKAGNASASA
- furin cleavage Z-score (7.5 min): 5 (active)
- furin cleavage Z-score (15 min): 6.53 (active)
- furin cleavage Z-score (30 min): 5.44 (active)

B16: FS-2270 (peptide)
chain: CARKKRSTKKAGNASASA
- furin cleavage Z-score (7.5 min): 5.56 (active)
- furin cleavage Z-score (15 min): 7.13 (active)
- furin cleavage Z-score (30 min): 6.85 (active)

B17: FS-2395 (peptide)
chain: CARKKRYDRKAGNASASA
- furin cleavage Z-score (7.5 min): 4.56 (active)
- furin cleavage Z-score (15 min): 7.7 (active)
- furin cleavage Z-score (30 min): 7.88 (active)

B18: FS-1828 (peptide)
chain: CARKKRREEKAGNASASA
- furin cleavage Z-score (7.5 min): -0.326 (inactive)
- furin cleavage Z-score (15 min): 2.8
- furin cleavage Z-score (30 min): 0.74 (inactive)

B19: HC1758 (peptide)
chain: CAMEECSQTLAGNASASA
- furin cleavage Z-score (7.5 min): 0.0304 (inactive)
- furin cleavage Z-score (15 min): 0.61 (inactive)
- furin cleavage Z-score (30 min): 0.799 (inactive)

B20: HC787 (peptide)
chain: CAVLNPSVAAAGNASASA
- furin cleavage Z-score (7.5 min): -0.311 (inactive)
- furin cleavage Z-score (15 min): -0.0498 (inactive)
- furin cleavage Z-score (30 min): -0.157 (inactive)

B21: HC558 (peptide)
chain: CAPLLLLLLAAGNASASA
- furin cleavage Z-score (7.5 min): -0.475 (inactive)
- furin cleavage Z-score (15 min): -2.1 (inactive)
- furin cleavage Z-score (30 min): 0.488 (inactive)

B22: FS-847 (peptide)
chain: CAQGTRFKRAAGNASASA
- furin cleavage Z-score (7.5 min): 11.1 (active)
- furin cleavage Z-score (15 min): 10.3 (active)
- furin cleavage Z-score (30 min): 8.39 (active)

B23: FS-699 (peptide)
chain: CAPLKRFKRAAGNASASA
- furin cleavage Z-score (7.5 min): 12.2 (active)
- furin cleavage Z-score (15 min): 12 (active)
- furin cleavage Z-score (30 min): 9.3 (active)

B24: FS-1248 (peptide)
chain: CAQLGRPKRCAGNASASA
- furin cleavage Z-score (7.5 min): 8.77 (active)
- furin cleavage Z-score (15 min): 10.3 (active)
- furin cleavage Z-score (30 min): 8.22 (active)

B25: HC1066 (peptide)
chain: CAILGGWVAAAGNASASA
- furin cleavage Z-score (7.5 min): -0.934 (inactive)
- furin cleavage Z-score (15 min): -0.574 (inactive)
- furin cleavage Z-score (30 min): -1.27 (inactive)

B26: FS-1047 (peptide)
chain: CAPKGRPKRAAGNASASA
- furin cleavage Z-score (7.5 min): 11.3 (active)
- furin cleavage Z-score (15 min): 13.3 (active)
- furin cleavage Z-score (30 min): 9.54 (active)

B27: HC276 (peptide)
chain: CAREGNASRCAGNASASA
- furin cleavage Z-score (7.5 min): -0.0161 (inactive)
- furin cleavage Z-score (15 min): -0.511 (inactive)
- furin cleavage Z-score (30 min): -0.0787 (inactive)

B28: HC2362 (peptide)
chain: CAEVQCHRPSAGNASASA
- furin cleavage Z-score (7.5 min): 0.385 (inactive)
- furin cleavage Z-score (15 min): 1.46
- furin cleavage Z-score (30 min): 0.778 (inactive)

B29: HC1202 (peptide)
chain: CAWRVSAEEYAGNASASA
- furin cleavage Z-score (7.5 min): -0.863 (inactive)
- furin cleavage Z-score (15 min): -1.63 (inactive)
- furin cleavage Z-score (30 min): -0.815 (inactive)

B30: HC1724 (peptide)
chain: CAMEECSIHLAGNASASA
- furin cleavage Z-score (7.5 min): 0.188 (inactive)
- furin cleavage Z-score (15 min): 1.13
- furin cleavage Z-score (30 min): 0.153 (inactive)

B31: FS-1937 (peptide)
chain: CARTRRTSKPAGNASASA
- furin cleavage Z-score (7.5 min): 0.687 (inactive)
- furin cleavage Z-score (15 min): 3.02
- furin cleavage Z-score (30 min): 2.44

B32: HC262 (peptide)
chain: CAVTNDCPNSAGNASASA
- furin cleavage Z-score (7.5 min): -1.55 (inactive)
- furin cleavage Z-score (15 min): -2.42 (inactive)
- furin cleavage Z-score (30 min): -2.48 (inactive)

B33: FS-3213 (peptide)
chain: CARTRRCVCVAGNASASA
- furin cleavage Z-score (7.5 min): -0.371 (inactive)
- furin cleavage Z-score (15 min): -0.858 (inactive)
- furin cleavage Z-score (30 min): -0.127 (inactive)

B34: FS-3111 (peptide)
chain: CARTRRNIDAAGNASASA
- furin cleavage Z-score (7.5 min): 6.35 (active)
- furin cleavage Z-score (15 min): 7.27 (active)
- furin cleavage Z-score (30 min): 4.76 (active)

B35: FS-2316 (peptide)
chain: CARTRRSINSAGNASASA
- furin cleavage Z-score (7.5 min): 7.8 (active)
- furin cleavage Z-score (15 min): 8.93 (active)
- furin cleavage Z-score (30 min): 7.57 (active)

B36: FS-924 (peptide)
chain: CAASSRNIRSAGNASASA
- furin cleavage Z-score (7.5 min): 5.59 (active)
- furin cleavage Z-score (15 min): 8.19 (active)
- furin cleavage Z-score (30 min): 6.71 (active)

B37: FS-1663 (peptide)
chain: CAVRSRSIRSAGNASASA
- furin cleavage Z-score (7.5 min): 11.3 (active)
- furin cleavage Z-score (15 min): 11.8 (active)
- furin cleavage Z-score (30 min): 8.54 (active)

B38: HC2225 (peptide)
chain: CAEVVTSTLVAGNASASA
- furin cleavage Z-score (7.5 min): -0.125 (inactive)
- furin cleavage Z-score (15 min): 0.377 (inactive)
- furin cleavage Z-score (30 min): -0.731 (inactive)

B39: HC2134 (peptide)
chain: CAEKVVCCSMAGNASASA
- furin cleavage Z-score (7.5 min): -0.767 (inactive)
- furin cleavage Z-score (15 min): 0.357 (inactive)
- furin cleavage Z-score (30 min): -1.09 (inactive)

B40: FS-910 (peptide)
chain: CALDRRSQRSAGNASASA
- furin cleavage Z-score (7.5 min): 2.25
- furin cleavage Z-score (15 min): 3.02
- furin cleavage Z-score (30 min): 4.23 (active)

B41: FS-1646 (peptide)
chain: CAMSIRSDRSAGNASASA
- furin cleavage Z-score (7.5 min): 1.46
- furin cleavage Z-score (15 min): 0.662 (inactive)
- furin cleavage Z-score (30 min): 1.58

B42: FS-2871 (peptide)
chain: CALSRRSISKAGNASASA
- furin cleavage Z-score (7.5 min): 0.267 (inactive)
- furin cleavage Z-score (15 min): 1.81
- furin cleavage Z-score (30 min): -1.35 (inactive)

B43: FS-308 (peptide)
chain: CAVHFRSIRSAGNASASA
- furin cleavage Z-score (7.5 min): 8.08 (active)
- furin cleavage Z-score (15 min): 8.31 (active)
- furin cleavage Z-score (30 min): 5.71 (active)

B44: HC1605 (peptide)
chain: CALSAFSLHSAGNASASA
- furin cleavage Z-score (7.5 min): 0.383 (inactive)
- furin cleavage Z-score (15 min): 0.938 (inactive)
- furin cleavage Z-score (30 min): 1.75

B45: FS-461 (peptide)
chain: CALSRRSIRSAGNASASA
- furin cleavage Z-score (7.5 min): 10.4 (active)
- furin cleavage Z-score (15 min): 11.5 (active)
- furin cleavage Z-score (30 min): 9.32 (active)

— the supplement of paper PMC3545927
